MCF10A rerep – A quantitative high throughput screen for small molecules that induce DNA re-replication in MCF 10a normal breast cells | MCF 10A DNA re-replication, Hoechst nuclear intensity, 48 h | Potency, µM (top dose mostly 46.1 µM), actives largely listed as activators | 350,000 tested, 2.9% active; further: nearly all actives have a fitted effect of over 50% in size
Gal4-VP16 FLuc – VP16 counterscreen qHTS for inhibitors of ROR gamma transcriptional activity; Drosophila S2 Gal4-VP16 UAS-luciferase, luminescence, 20 h; AID 2546, 2010; Potency, µM (series often up to 53.6 µM), usual class: inhibitors; 310,000 tested, 3.5% active;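 further: Gal4-VP16 expression switched on by copper sulfate through the metallothionein promoter; nearly all actives have a fitted effect of over 50% in size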
ELG1 DNA repair – qHTS screen for small molecules that inhibit ELG1-dependent DNA repair in human embryonic kidney (HEK293T) cells expressing luciferase-tagged ELG1 | HEK293T ELG1-luciferase reporter, luminescence, 16 h; DNA damage induced by 5-fluorouridine | Potency, µM (titrated, usually from 46.1 µM), hits mostly inhibitors | 330,000 tested, 2.3% active | AID 504467, 2011; further: nearly all actives have a fitted effect of over 55% in size
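HEK293T cells expressing luciferase-tagged ELG1 (2,000/well) received 5-Fluorouridine plus compound or DMSO for 16 hr at 37 °C. Luciferase was read by ONE-Glo luminescence after 30 min at room temperature.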
RORg inh – qHTS for inhibitors of ROR gamma transcriptional activity. Nuclear receptor ROR-gamma (Mus musculus), P51450. Drosophila S2 Gal4-RORgamma UAS-luciferase reporter, 20 h. Potency, µM (doses to about 53.6 µM), actives largely listed as inhibitors. 310,000 tested, 5.4% active. AID 2551, 2010; further: nearly all actives have a fitted effect of over 60% in size
Target sequence (P51450 whole entry, looked up, the tested form may be a part): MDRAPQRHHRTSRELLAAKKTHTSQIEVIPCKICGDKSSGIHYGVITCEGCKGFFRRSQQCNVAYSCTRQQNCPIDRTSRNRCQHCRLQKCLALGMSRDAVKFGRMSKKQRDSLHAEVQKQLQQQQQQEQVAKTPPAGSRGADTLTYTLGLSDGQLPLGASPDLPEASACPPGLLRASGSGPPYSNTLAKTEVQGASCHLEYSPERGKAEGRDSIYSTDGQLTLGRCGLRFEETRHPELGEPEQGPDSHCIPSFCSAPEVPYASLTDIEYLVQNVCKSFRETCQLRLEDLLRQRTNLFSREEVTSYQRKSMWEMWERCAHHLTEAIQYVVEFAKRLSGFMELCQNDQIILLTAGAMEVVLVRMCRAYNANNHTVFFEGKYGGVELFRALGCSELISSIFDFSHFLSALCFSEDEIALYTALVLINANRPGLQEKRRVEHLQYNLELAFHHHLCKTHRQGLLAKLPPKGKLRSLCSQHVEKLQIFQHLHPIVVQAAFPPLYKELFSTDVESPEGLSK
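Stable Schneider cell line, Gal4 DNA-binding domain fused to ROR gamma, UAS-luciferase. Cmpd 1 hr RT → CuSO4 700 uM final → 20 hr RT → luciferase reagent 10 min → luminescence.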
SW480 rerep – A quantitative high throughput screen for small molecules that induce DNA re-replication in SW480 colon adenocarcinoma cells | Potency, µM (doses to about 46.1 µM), most hits filed as activators | 340,000 tested, 1.8% active | SW480 DNA re-replication, Hoechst DNA content imaging, 48 h; further: nearly all actives have a fitted effect of over 55% in size
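Hoechst fluorescence of nuclei (405 nm excitation, 500-530 nm emission) measured by plate-scanning imager after 48 hr compound exposure at 37 C; re-replication scored as increased number of nuclei with elevated intensity.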
Each line names hits and unclear results; the compound was inactive in the other large screens. Compounds with a hit are over-represented: about 10% of the library has one in this group of screens. The call rests on the fitted dose curve; in most records, active means well fitted curve in the direction sought with a large enough effect; inconclusive means small, poorly fitted or top-dose-only effect, or another doubt; inactive means no such curve, though single readings can be large; an effect the other way counts as inactive or inconclusive.

CC(=O)Nc1nonc1NC(C)=O	none
CCC(C)NC(=O)c1c(N)n(/N=C/c2cccnc2)c2nc3ccccc3nc12 (centres undefined)	MCF10A rerep 2.1µM, ELG1 DNA repair 12µM, SW480 rerep 5.8µM
CC(NC(=O)Nc1nnc(C(F)(F)F)s1)(C(F)(F)F)C(F)(F)F	MCF10A rerep 11.6µM, Gal4-VP16 FLuc 5.62µM, ELG1 DNA repair 5.17µM, RORg inh 5.01µM, SW480 rerep inconclusive
COCCN1C(=O)N[C@@H](c2cccs2)C(C(C)=O)=C1C	none (no result: Gal4-VP16 FLuc, ELG1 DNA repair, RORg inh)
CCOC(=O)c1sc2nc(C)nc(N3CCN(S(=O)(=O)c4ccccc4)CC3)c2c1C	ELG1 DNA repair 23.1µM (no result: Gal4-VP16 FLuc, RORg inh)
COc1ccc([N+](=O)[O-])cc1NC(=O)Nc1ccc(OC)c(OC)c1	Gal4-VP16 FLuc inconclusive, ELG1 DNA repair 14.6µM, RORg inh inconclusive
NC(=O)c1ccc(Oc2cccc3cccnc23)c([N+](=O)[O-])c1	none
O=C1C2CCCN2C(=S)N1c1ccccc1 (centres undefined)	none
C/C=C1\COC(C(=O)NCCN2CCOCC2)(C(F)(F)F)C=C1C=C1CCCCC1 (centres undefined)	none (no result: MCF10A rerep, ELG1 DNA repair, SW480 rerep)
CCN(C(=O)Cc1cccs1)c1nnc(-c2cc(OC)c(OC)c(OC)c2)s1	ELG1 DNA repair 2.9µM
COc1ccccc1C(=O)NNC(=S)NC(=O)c1cc(OC)c(OC)c(OC)c1	MCF10A rerep inconclusive, RORg inh inconclusive, SW480 rerep inconclusive
CC(/C=N\NC(=O)Cn1c(C)nc2ccccc21)=C\c1ccccc1	Gal4-VP16 FLuc 13µM
CCN1CCc2c(sc(NC(=O)c3ccc(S(=O)(=O)N4CCCC4)cc3)c2C(=O)NC)C1	MCF10A rerep 18µM, Gal4-VP16 FLuc inconclusive, RORg inh inconclusive, SW480 rerep inconclusive
C=CCN1C(=O)NC(c2ccc(OC)cc2)(C(F)(F)F)S/C1=C(\C#N)c1nnc(N2CCOCC2)n1-c1ccccc1 (centres undefined)	MCF10A rerep inconclusive, Gal4-VP16 FLuc 12.6µM, RORg inh 4.47µM
COc1cc(/C(C)=N/N2CCN(c3ccccc3OC)CC2)ccc1O	MCF10A rerep 3.7µM
CCOc1ccccc1N(CC(=O)NCC1CCCO1)C(=O)CCC(=O)Nc1nccs1 (centres undefined)	none
CCOC(=O)CC(=O)CSc1ncnc2c1nnn2-c1ccc(OC)cc1	RORg inh 8.9µM
Cc1cc(C)nc(NC(=NCCc2c[nH]c3ccccc23)NC(=O)c2ccco2)n1	MCF10A rerep inconclusive, ELG1 DNA repair 12µM
COc1cc(-c2nnc(Sc3ccc(C(F)(F)F)cc3[N+](=O)[O-])o2)cc(OC)c1OC	MCF10A rerep 18.4µM, SW480 rerep inconclusive
Cc1cccc(NC(=S)N(C)C)c1C	RORg inh inconclusive
COc1ccccc1C1c2[nH]c3ccccc3c2C[C@H]2C(=O)N(C3CCN(Cc4ccccc4)CC3)CC(=O)N12 (some centres undefined)	ELG1 DNA repair 23µM, SW480 rerep inconclusive
CC(=O)Cn1nnc2sc3c(c2c1=O)CCC(C(C)(C)C)C3 (centres undefined)	Gal4-VP16 FLuc inconclusive, ELG1 DNA repair inconclusive
CCCCNc1nc(-c2ccccc2)c(C(=O)OCC)cc1C#N	MCF10A rerep inconclusive, SW480 rerep inconclusive
COc1c(Br)cc(C(N)=O)cc1OCc1ccccc1	MCF10A rerep inconclusive
CCCCn1c(N)c(N(CCOC)C(=O)CSc2nnc(-c3ccc(F)cc3)n2N)c(=O)[nH]c1=O	ELG1 DNA repair inconclusive (no result: Gal4-VP16 FLuc, RORg inh)
COc1ccc(C(=O)N2CCN(S(=O)(=O)c3ccc(Br)cc3)CC2)cc1	none (no result: Gal4-VP16 FLuc, RORg inh)
Cc1ccc(C)c(S(=O)(=O)N2CCN(C(=O)CCC(=O)c3cc(C)sc3C)CC2)c1	ELG1 DNA repair inconclusive (no result: Gal4-VP16 FLuc, RORg inh)
Cc1cccc(NC(=S)NCc2cccn2C)c1	RORg inh inconclusive
CCN(CCNC(=O)Nc1ccc(Cl)cc1)c1ccccc1	MCF10A rerep 18µM, ELG1 DNA repair 5.2µM, RORg inh inconclusive, SW480 rerep inconclusive
O=C(NC1CCCCC1)c1cc(N2C(=O)CCC2=O)ccc1Cl	ELG1 DNA repair inconclusive
O=C(O)CCCn1cc(NC(=O)COc2cc(F)ccc2[N+](=O)[O-])cn1	Gal4-VP16 FLuc 0.501µM, ELG1 DNA repair inconclusive
C/C(=N\NC(=S)Nc1c(C)cccc1C)c1ccc(O)cc1	Gal4-VP16 FLuc inconclusive, ELG1 DNA repair inconclusive, RORg inh 8.9µM
CC1(C)CC2CC(C)(CN2C(=O)COC(=O)c2ccccc2C(F)(F)F)C1 (centres undefined)	none (no result: Gal4-VP16 FLuc, RORg inh)
NS(=O)(=O)c1cccc(NC(=O)c2cc(=O)c3ccccc3o2)c1	ELG1 DNA repair inconclusive, RORg inh inconclusive
Cc1n[nH]c(C)c1C(=O)CC1(O)C(=O)N(Cc2ccccc2)c2ccc(Br)cc21 (centres undefined)	none
Cc1ccc(-c2csc(NC(=O)CCNC(=O)c3ccco3)n2)cc1	ELG1 DNA repair inconclusive, RORg inh inconclusive
CCOc1ccc(OCCSc2nc3ccccc3[nH]2)cc1	none
CC(C)(C)NC(=O)C1CC1(c1ccccc1)c1ccccc1 (centres undefined)	ELG1 DNA repair inconclusive
Cc1ccc(N=Nc2c(C)[nH]n(C(N)=S)c2=O)cc1	MCF10A rerep inconclusive, Gal4-VP16 FLuc 0.89µM, ELG1 DNA repair inconclusive, RORg inh 0.32µM
COc1ccc(NC(=S)NC2CCCCC2)c(OC)c1	Gal4-VP16 FLuc inconclusive, RORg inh 3.2µM
C=CCNC(=S)NNC(=O)c1cccc(Br)c1	Gal4-VP16 FLuc inconclusive, RORg inh inconclusive
O=[N+]([O-])c1cc(Cl)cc(/C=N/NC(=S)Nc2ccc(S(=O)(=O)N3CCOCC3)cc2)c1O	ELG1 DNA repair 13µM, SW480 rerep inconclusive
CC(=O)N/C(=C/c1ccc(OS(=O)(=O)c2ccc(C)cc2)cc1)C(=O)NCCCO	none
O=C1C(N2CCOCC2)=C(n2nnc3ccccc32)C(=O)c2ccccc21	MCF10A rerep inconclusive, Gal4-VP16 FLuc 5.6µM, ELG1 DNA repair 2.6µM, RORg inh 5µM, SW480 rerep inconclusive
Cc1ccc(C)c2[nH]c(=O)c(CN(Cc3cccs3)C(=S)NCc3ccco3)cc12	ELG1 DNA repair 16µM (no result: SW480 rerep)
NCCCC[C@H](NC(=O)[C@@H]1CCCN1C(=O)[C@H](CO)NC(=O)[C@H](CC(=O)O)NC(=O)CNC(=O)[C@H](CCCN=C(N)N)NC(=O)CN)C(=O)O	none (no result: MCF10A rerep, ELG1 DNA repair, SW480 rerep)
C/C(=N\NC(=O)c1csc2ccccc12)c1ccc(O)cc1	none
CN1CCN(C(=O)c2cccn(Cc3c(Cl)cccc3Cl)c2=O)CC1	none
CCn1nnc2sc3c(c2c1=O)CCC(C)C3 (centres undefined)	ELG1 DNA repair inconclusive
COc1cccc2[nH]c(C(=O)NCc3ccccc3)cc12	ELG1 DNA repair 20.6µM
Cc1nn(C)c(C(=O)NC(=S)Nc2ccccc2O)c1Cl	Gal4-VP16 FLuc 3.2µM, RORg inh 2µM
O=C(COc1ccccc1)NC(=S)N1CCc2ccccc21	Gal4-VP16 FLuc 2.51µM, ELG1 DNA repair inconclusive, RORg inh 1.26µM, SW480 rerep inconclusive
O=C(Cc1ccc(Cl)cc1)Nc1ccncc1	Gal4-VP16 FLuc 2.8µM, ELG1 DNA repair inconclusive, RORg inh inconclusive

High-throughput results from PubChem BioAssay.
